From PubChem BioAssay (NCI)
This is part of a sample that, as a whole, favours compounds with a hit. Of some 83,000 tested, about 20% had one in any assay.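 Step 1: grow cells in 96-well plates. Step 2: add test compound at a single concentration. Step 3: incubate 48 h. Step 4: record percent growth.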 Values without a mark were called inactive. Active and inactive are the calls of the source. Rule for the calls: active = growth percent below 10; inactive = the rest.

tested on: OVCAR-8 ovarian; experiment: NCI-60 one-dose screen, 48 h (100 = growth as untreated, 0 = no growth, -100 = all killed); conditions: 10 µM unless noted

SMILES	growth
CCCCCCCCCCCCC[N+](C)(C)Cc1ccccc1	-30.5% (active)
COc1ccc(/C=C/C(=O)c2ccc(O)c(CN3CCN(c4cc5c(cc4F)c(=O)c(C(=O)O)cn5C4CC4)CC3)c2)cc1	13.2%
O=S(=O)(Nc1ccc(OC(F)F)cc1)c1ccc(-c2cnc(C3CC3)o2)cc1	78.4%
N#C/C(=C\c1ccc(-c2cc(C(F)(F)F)ccc2Cl)o1)c1nc(-c2ccco2)cs1	103%
O=C(O)c1ccc(N=CC(=O)c2ccc(-c3ccccc3)cc2)cc1	98.7%
COc1cccc(-c2nn(C(C)(C)C)cc2-c2ccnc(NCCCNS(=O)(=O)c3ccc(C)cc3)c2)c1	103%
CC(C)n1c(/C=C/[C@@H](O)C[C@@H](O)CC(=O)O)c(-c2ccc(F)cc2)c2ccccc21	40.2%
N#Cc1c(-c2ccc(Cl)cc2)nc(N/N=C/c2cccc(Br)c2)nc1N1CCOCC1	101%
COc1ccc(-c2nc3ccc(-c4nc5ccc(N6CCN(c7ccncc7)CC6)cc5[nH]4)cc3[nH]2)cc1OC	34.6%
CSc1nc(NCc2ccccc2)c(C#N)c(-c2cccc([N+](=O)[O-])c2)n1	95%
O=C(/C=C/c1cccc(Cl)c1)c1ccc(O)c(CN2CCN(c3cc4c(cc3F)c(=O)c(C(=O)O)cn4C3CC3)CC2)c1	20.6%
CC1(C)CC[C@]2(C(=O)Nc3ccccn3)CC[C@]3(C)C(=CC[C@@H]4[C@@]5(C)C/C(=C/c6cccnc6)C(=O)C(C)(C)[C@@H]5CC[C@]43C)[C@H]2C1	29.3%
COC(=O)[C@]12CCC(C)(C)C[C@H]1[C@H]1C(=O)C[C@@H]3[C@@]4(C)c5c([nH]c6ccccc6c5=O)C(C)(C)[C@@H]4CC[C@@]3(C)[C@]1(C)CC2	59.2%
CC1=CC(=NN=c2cc(C)n([O-])c(C)c2)C=C(C)[N+]1=O	86.2%
CCC(=O)c1ccc(Cl)s1	101%
Cn1c(=O)c2c(nc3n(-c4ccc(Cl)cc4Cl)c(Sc4nc(-c5ccccc5)c(C#N)c(=O)[nH]4)cn23)n(C)c1=O	34.2%
